Data as given in PubChem BioAssay AID1508625 (Wald Lab, School of Medicine, Case Western Reserve …, 2021).

Test: enhancers of NK cell killing of ovarian tumor cells, primary screen, imaging, OVCAR3, primary NK cells, calcein-AM imaging (AID 1508625);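 also: compound given to NK cells 16 h before adding targets at 1.5 to 1 ratio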
Details: OVCAR3 lysis by primary NK cells, at 5 µM; z-score: measured here: robust Z-score, single-point normalisation

Structure (SMILES)	corrected activity, negative = more killing	z-score
CC1CCN(CCCCCOc2ccccc2Br)CC1	-0.201%	-0.0828
Cc1cccn2c(=O)c3cc(C(=O)N4CCCCCC4)sc3nc12	-6.34%	-1.8
COc1ccc(C(N)=NOC(=O)c2cc(Cl)ccc2Cl)cc1	-1.41%	-0.786
O=C1C(=Cc2cccc([N+](=O)[O-])c2)Sc2ccccc21	-3.79%	-1.61
CCOC(=O)c1ccc(NC(=O)c2cnc3n(c2=O)CCS3)cc1	-6.64%	-2.11
CC(C)NC(=O)CCNC(=O)Cn1cnc2sc3c(c2c1=O)CCCC3	-6.97%	-2.22
COc1cc(OC)c(CN2CCN3CCCC3C2C)cc1Br (stereo not drawn)	-2.76%	-1.21
Cc1ccc(C)c(NC(=O)c2ccc(-c3ccccc3)cc2)c1	-4.26%	-1.81
Cc1ccc(NCc2cccnc2)cc1	-1.25%	-0.529
COc1ccccc1OCc1cccc([N+](=O)[O-])c1	-5.65%	-3.15
COc1ccccc1Cn1c(=S)[nH]c2cc(Cl)ccc2c1=O	-3.97%	-1.05
Cc1ccccc1OCC(=O)N1N=C2CCCCC2C1(O)C(F)(F)F (stereo not drawn)	-5.48%	-2.09
COc1ccc(-c2n[nH]c(=S)o2)cc1	-4.44%	-1.69
O=C(O)CN1C(=O)c2cccc3c(Br)ccc1c23	-4.58%	-2.46
COc1ccc(CNC(=O)CCN2C(=O)C3C4C=CC(CC4)C3C2=O)cc1 (stereo not drawn)	-5.25%	-1.67
CC(C)(C)c1ccc(-c2nc3cc(NC(=O)Cc4ccccc4)ccc3o2)cc1	-3%	-1.06
O=C(NN=Cc1ccc(O)cc1)c1cc(-c2ccc3ccccc3c2)n[nH]1	0.541%	0.236
CCOc1ccc(Br)cc1S(=O)(=O)N1CCN(c2ccc(C)cc2C)CC1	-1.21%	-0.676
CCN1CCN(C(=O)C2c3ccccc3C(=O)N(C)C2c2cccs2)CC1 (stereo not drawn)	-7.01%	-1.74
